Reference: PubChem BioAssay AID1159580 (chemical genetic matrix, 2015)
About 2,000 (36%) of roughly 5,500 compounds were called active. Inconclusive results (about 18%) are left out. This is one part of the list. Values without a mark were called inactive. Cut-off read from the data, not from the text of the source: active = normalized growth mostly below about 0.91 (no sharp cut-off); inconclusive = no clear call, values can overlap the other calls; inactive = mostly above about 0.92.

Assay: chemical genetic growth profiling, strain panel (AID 1159580);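 note: tested at 20 µM; growth read once vehicle control cultures reached saturation at 30 °C; 1 = growth at the plate median or of vehicle wells; lower values mean less growth of the strain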
Details: growth OD

Compound: C=C(C)c1cc2cc(C(C)=O)c(O)cc2o1
- normalized growth (S. cerevisiae deletion strains, locus YJL187C, strain SWE1, hits give low values): 0.994
- normalized growth (S. cerevisiae deletion strains, locus YJR066W, strain TOR1, hits give low values): 0.886
- normalized growth (S. cerevisiae deletion strains, locus YKL009W, strain mrt4, hits give low values): 0.939
- normalized growth (S. cerevisiae deletion strains, locus YKL068W, hits give low values): 0.934 (active)
- normalized growth (S. cerevisiae deletion strains, locus YKL085W, strain MDH1 (second series), hits give low values): 0.918 (active)
- normalized growth (S. cerevisiae deletion strains, locus YKL085W, strain MDH1, hits give low values): 0.918 (active)
- normalized growth (S. cerevisiae deletion strains, locus YKL160W, strain elf1, hits give low values): 0.92
- normalized growth (S. cerevisiae deletion strains, locus YKL190W, strain CNB1, hits give low values): 0.954
- normalized growth (S. cerevisiae deletion strains, locus YKR001C, strain vps1, hits give low values): 0.932
- normalized growth (S. cerevisiae deletion strains, locus YKR026C, strain gcn3, hits give low values): 0.966
- normalized growth (S. cerevisiae deletion strains, locus YKR091W, strain srl3, hits give low values): 0.979
- normalized growth (S. cerevisiae deletion strains, locus YLL001W, strain dnm1, hits give low values): 0.916
- normalized growth (S. cerevisiae deletion strains, locus YLL026W, hits give low values): 0.977
- normalized growth (S. cerevisiae deletion strains, locus YLL041C, strain sdh2, hits give low values): 0.97
- normalized growth (S. cerevisiae deletion strains, locus YLR027C, strain aat2, hits give low values): 0.964
- normalized growth (S. cerevisiae deletion strains, locus YLR039C, strain RIC1, hits give low values): 0.831
- normalized growth (S. cerevisiae deletion strains, locus YLR058C, strain SHM2, hits give low values): 0.948
- normalized growth (S. cerevisiae deletion strains, locus YLR102C, strain apc9, hits give low values): 0.931
- normalized growth (S. cerevisiae deletion strains, locus YLR113W, strain HOG1, hits give low values): 0.834 (active)
- normalized growth (S. cerevisiae deletion strains, locus YLR221C, strain rsa3, hits give low values): 0.975
- normalized growth (S. cerevisiae deletion strains, locus YLR258W, strain gsy2, hits give low values): 0.932
- normalized growth (S. cerevisiae deletion strains, locus YLR262C, strain YPT6 (second series), hits give low values): 0.834 (active)
- normalized growth (S. cerevisiae deletion strains, locus YLR268W, strain sec22, hits give low values): 0.945
- normalized growth (S. cerevisiae deletion strains, locus YLR320W, strain mms22, hits give low values): 0.908
- normalized growth (S. cerevisiae deletion strains, locus YLR342W, strain FKS1 (second series), hits give low values): 0.894
- normalized growth (S. cerevisiae deletion strains, locus YLR342W, strain FKS1, hits give low values): 0.978
- normalized growth (S. cerevisiae deletion strains, locus YLR357W, strain rsc2, hits give low values): 1.01
- normalized growth (S. cerevisiae deletion strains, locus YLR370C, strain arc18, hits give low values): 0.971
- normalized growth (S. cerevisiae deletion strains, locus YLR371W, strain rom2, hits give low values): 0.776 (active)
- normalized growth (S. cerevisiae deletion strains, locus YLR384C, strain iki3, hits give low values): 0.977
- normalized growth (S. cerevisiae deletion strains, locus YLR418C, strain cdc73, hits give low values): 0.861
- normalized growth (S. cerevisiae deletion strains, locus YML016C, strain PPZ1, hits give low values): 0.906 (active)
- normalized growth (S. cerevisiae deletion strains, locus YML032C, strain rad52, hits give low values): 0.942
- normalized growth (S. cerevisiae deletion strains, locus YML120C, strain ndi1, hits give low values): 0.932
- normalized growth (S. cerevisiae deletion strains, locus YML124C, strain tub3, hits give low values): 0.906 (active)
- normalized growth (S. cerevisiae deletion strains, locus YMR058W, strain fet3, hits give low values): 0.954
- normalized growth (S. cerevisiae deletion strains, locus YMR078C, strain ctf18, hits give low values): 0.909 (active)
- normalized growth (S. cerevisiae deletion strains, locus YMR125W, strain sto1, hits give low values): 0.982
- normalized growth (S. cerevisiae deletion strains, locus YMR129W, hits give low values): 0.966
- normalized growth (S. cerevisiae deletion strains, locus YMR205C, strain PFK2, hits give low values): 0.906
- normalized growth (S. cerevisiae deletion strains, locus YMR223W, strain ubp8, hits give low values): 0.967
- normalized growth (S. cerevisiae deletion strains, locus YMR231W, strain pep5, hits give low values): 0.997
- normalized growth (S. cerevisiae deletion strains, locus YMR307W, strain GAS1, hits give low values): 0.904
- normalized growth (S. cerevisiae deletion strains, locus YNL067W, strain RPL9B, hits give low values): 0.986
- normalized growth (S. cerevisiae deletion strains, locus YNL071W, strain lat1, hits give low values): 0.861 (active)
- normalized growth (S. cerevisiae deletion strains, locus YNL128W, strain TEP1, hits give low values): 0.928
- normalized growth (S. cerevisiae deletion strains, locus YNL183C, strain NPR1, hits give low values): 0.889
- normalized growth (S. cerevisiae deletion strains, locus YNL209W, strain ssb2, hits give low values): 0.967
- normalized growth (S. cerevisiae deletion strains, locus YNL233W, strain BNI4, hits give low values): 0.952
- normalized growth (S. cerevisiae deletion strains, locus YNL248C, strain rpa49, hits give low values): 0.956
- normalized growth (S. cerevisiae deletion strains, locus YNL250W, strain rad50, hits give low values): 0.932
- normalized growth (S. cerevisiae deletion strains, locus YNL271C, strain bni1, hits give low values): 0.957
- normalized growth (S. cerevisiae deletion strains, locus YNL298W, strain CLA4, hits give low values): 0.909 (active)
- normalized growth (S. cerevisiae deletion strains, locus YNL307C, strain MCK1, hits give low values): 0.895 (active)
- normalized growth (S. cerevisiae deletion strains, locus YNL322C, strain KRE1 (second series), hits give low values): 0.979
- normalized growth (S. cerevisiae deletion strains, locus YNR049C, strain mso1, hits give low values): 0.976
- normalized growth (S. cerevisiae deletion strains, locus YNR052C, strain pop2, hits give low values): 0.97
- normalized growth (S. cerevisiae deletion strains, locus YOL006C, strain TOP1, hits give low values): 0.714
- normalized growth (S. cerevisiae deletion strains, locus YOL012C, strain htz1): 0.842
- normalized growth (S. cerevisiae deletion strains, locus YOL147C, strain pex11, hits give low values): 0.923 (active)
- normalized growth (S. cerevisiae deletion strains, locus YOR001W, strain rrp6, hits give low values): 0.982
- normalized growth (S. cerevisiae deletion strains, locus YOR061W, strain CKA2, hits give low values): 0.933
- normalized growth (S. cerevisiae deletion strains, locus YOR069W, strain VPS5, hits give low values): 0.968
- normalized growth (S. cerevisiae deletion strains, locus YOR070C, strain gyp1, hits give low values): 0.979
- normalized growth (S. cerevisiae deletion strains, locus YOR080W, strain dia2, hits give low values): 0.984
- normalized growth (S. cerevisiae deletion strains, locus YOR083W, strain WHI5, hits give low values): 0.929
- normalized growth (S. cerevisiae deletion strains, locus YOR106W, strain vam3, hits give low values): 0.965
- normalized growth (S. cerevisiae deletion strains, locus YOR136W, strain idh2, hits give low values): 0.943
- normalized growth (S. cerevisiae deletion strains, locus YOR144C, strain elg1, hits give low values): 0.936
- normalized growth (S. cerevisiae deletion strains, locus YOR184W, strain ser1, hits give low values): 0.845 (active)
- normalized growth (S. cerevisiae deletion strains, locus YOR231W, strain MKK1, hits give low values): 0.93
- normalized growth (S. cerevisiae deletion strains, locus YOR265W, strain rbl2, hits give low values): 0.96
- normalized growth (S. cerevisiae deletion strains, locus YOR270C, strain vph1, hits give low values): 0.88
- normalized growth (S. cerevisiae deletion strains, locus YOR290C, strain snf2, hits give low values): 0.893
- normalized growth (S. cerevisiae deletion strains, locus YOR316C, strain cot1, hits give low values): 0.913 (active)
- normalized growth (S. cerevisiae deletion strains, locus YPL051W, strain arl3, hits give low values): 0.917
- normalized growth (S. cerevisiae deletion strains, locus YPL078C, strain atp4, hits give low values): 0.877 (active)
- normalized growth (S. cerevisiae deletion strains, locus YPL106C, strain sse1, hits give low values): 0.895
- normalized growth (S. cerevisiae deletion strains, locus YPL240C, strain hsp82, hits give low values): 0.961
- normalized growth (S. cerevisiae deletion strains, locus YPL256C, strain CLN2, hits give low values): 0.897
- normalized growth (S. cerevisiae deletion strains, locus YPR119W, strain clb2, hits give low values): 0.942
- normalized growth (S. cerevisiae deletion strains, locus YPR141C, strain kar3, hits give low values): 0.906 (active)
- normalized growth (S. cerevisiae deletion strains, locus YPR163C, strain tif3, hits give low values): 0.976
- normalized growth (S. cerevisiae deletion strains, locus YPR167C, strain met16, hits give low values): 0.927
- normalized growth (S. cerevisiae deletion strains, strain wtn01, hits give low values): 0.89 (active)
- normalized growth (S. cerevisiae strains, strain wild type, hits give low values): 0.929
